Bioassay records as filed in PubChem BioAssay.
DAX1 inh-1 = DAX1 (NR0B1) inhibitors on StAR promoter, primary screen, cell-based, luminescence, SF-1 (NR5A1), full-length DAX-1 | HEK293T StAR-luciferase reporter, SF-1/DAX-1 repression relief | inhibition, % at 6.8 µM | 1.1% of 370,000 active | AID 652010, 2013;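 active = inhibition above the mean over all tested compounds plus 3 SD, cut at about 3.6% in these data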;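 also: 0% = DAX-1 cells with DMSO and 100% = cells lacking DAX-1 with DMSO; higher inhibition means more luminescence from relief of DAX-1 repression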
AHR act = AHR activators, primary screen, cell-based, luminescence, luciferase reporter, human | Aryl hydrocarbon receptor (Homo sapiens), P35869 | AHR-responsive luciferase reporter cells | activation, % at 5 µM | 2.5% of 320,000 active; in the data active = activation above about 47%;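 also: 0% = vehicle wells and 100% = reference agonist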
Target sequence (P35869 whole entry, looked up): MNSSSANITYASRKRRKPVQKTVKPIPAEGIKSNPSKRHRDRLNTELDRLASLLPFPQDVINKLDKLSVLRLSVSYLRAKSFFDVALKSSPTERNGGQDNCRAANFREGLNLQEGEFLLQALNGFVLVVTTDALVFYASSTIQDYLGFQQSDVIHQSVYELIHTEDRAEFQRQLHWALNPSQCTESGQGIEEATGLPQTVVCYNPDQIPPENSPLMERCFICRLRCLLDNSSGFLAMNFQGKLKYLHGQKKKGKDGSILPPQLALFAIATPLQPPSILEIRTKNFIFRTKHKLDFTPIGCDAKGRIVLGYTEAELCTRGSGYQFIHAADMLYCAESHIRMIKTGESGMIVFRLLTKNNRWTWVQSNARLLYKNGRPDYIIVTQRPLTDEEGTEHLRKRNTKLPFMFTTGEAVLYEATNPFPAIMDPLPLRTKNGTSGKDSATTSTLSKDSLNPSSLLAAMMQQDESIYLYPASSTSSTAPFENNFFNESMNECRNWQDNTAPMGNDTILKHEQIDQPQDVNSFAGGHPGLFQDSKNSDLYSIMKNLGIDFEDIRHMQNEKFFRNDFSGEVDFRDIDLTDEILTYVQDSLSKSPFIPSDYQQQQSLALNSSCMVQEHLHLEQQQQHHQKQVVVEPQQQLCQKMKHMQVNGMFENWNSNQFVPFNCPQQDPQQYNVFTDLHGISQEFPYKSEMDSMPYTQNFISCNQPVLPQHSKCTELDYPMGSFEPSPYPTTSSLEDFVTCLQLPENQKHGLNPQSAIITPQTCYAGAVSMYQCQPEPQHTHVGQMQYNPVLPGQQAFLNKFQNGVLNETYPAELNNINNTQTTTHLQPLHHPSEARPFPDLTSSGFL
hgDAF-12 ag = H. glycines DAF-12 receptor agonists, primary screen, cell-based, luminescence, HEK293, GAL4 fusion, UAS-luciferase; Nuclear hormone receptor DAF-12 (Heterodera glycines), GAL4 fusion; HEK293 GAL4-hgDAF12 UAS-luciferase reporter, agonist luminescence; normalized to butyrate control; activation, % at 6.8 µM; 1.8% of 370,000 active; AID 687014, 2013;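 active = activation above a cutoff set at the mean of all screened compounds plus 3 SD, cut at about 10% in these data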;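 also: 0% = DMSO wells and 100% = sodium butyrate wells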
hcDAF12 agonist = H. contortus DAF-12 nuclear receptor activators, primary screen, cell-based, luminescence, HEK293, lit1-tk-luc reporter. HEK293 hcDAF-12 lit1-tk-luc reporter; 0% DMSO, 100% Δ7-dafachronic acid. activation, % at 6.8 µM. 1.4% of 370,000 active. AID 652067, 2013;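 active = activation above the mean of all tested compounds plus 3 SD, cut at about 5.5% in these data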;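 also: 100% = response to 3 µM Δ7-dafachronic acid high control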
DAX1 inh-2 = DAX1 (NR0B1) inhibitors, primary screen, cell-based, HEK293, Gal4-DAX1, luciferase luminescence; Nuclear receptor subfamily 0 group B member 1 (Homo sapiens), P51843; HEK293 Gal4-DAX1 luciferase reporter; inhibition, % at 6.75 µM; 0.99% of 340,000 active; AID 504766, 2011;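 active = inhibition above the mean over all tested compounds plus 3 SD, cut at about 4.2% in these data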;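 also: 0% = DAX1-transfected cells with DMSO and 100% = empty-vector control cells with DMSO; inhibition shows as a rise in luminescence from relieved DAX1 repression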
ssDAF-12 act = S. stercoralis DAF-12 nuclear receptor activators, primary screen, cell-based, luminescence, HEK293, GRIP1 co-expression, lit1-tk-luc. Nuclear hormone receptor DAF-12 (Strongyloides stercoralis). HEK293 ssDAF-12/GRIP1 lit1-tk-luc reporter; % of 3 µM dafachronic acid response. activation, % at 6.8 µM. 1% of 370,000 active;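 active = activation above the mean over all tested compounds plus 3 SD, cut at about 0.9% in these data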;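 also: 0% = DMSO-only wells and 100% = 3 µM delta7-dafachronic acid wells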
Active calls of the source: *. Only some compounds are listed: those with a hit (about 5.7% of all), similar ones and a draw of the others.

`CC(C)n1nc(Cc2cccc3ccccc23)c(C#N)c1N` gave DAX1 inh-1 0.2, AHR act 61.9*, hgDAF-12 ag 0.1, hcDAF12 agonist -0.4, DAX1 inh-2 2.0 and ssDAF-12 act -1.2.
Cc1c(/C=N/Nc2nc3ccccc3[nH]2)c2ccccc2n1C was read as DAX1 inh-1 -1.2, AHR act 108.0*, hgDAF-12 ag -3.3, hcDAF12 agonist -0.5, DAX1 inh-2 -2.1 and ssDAF-12 act -2.1.
For O=C(Nc1cc(Br)ccc1O)c1cc(-c2ccc3c(c2)OCO3)on1 the results were DAX1 inh-1 0.5, AHR act 2.3, hgDAF-12 ag 4.7, hcDAF12 agonist 5.3, DAX1 inh-2 5.7* and ssDAF-12 act -0.4.
Screening C/C(=N\Nc1nc(Cl)c(Cl)cc1Cl)c1ccc(S(=O)(=O)NCc2ccco2)cc1 returned DAX1 inh-1 -0.1, AHR act 49.0*, hgDAF-12 ag 7.9, hcDAF12 agonist 3.0, DAX1 inh-2 -0.5 and ssDAF-12 act -0.7.
`CC(C)[C@H](NC(=O)[C@@H]1Cc2c([nH]c3ccccc23)C2c3ccccc3C(=O)N21)C(=O)N1CCC[C@@H]1C(=O)O` (stereo partly drawn) gave DAX1 inh-1 -0.9, AHR act 11.4, hgDAF-12 ag 0.6, hcDAF12 agonist 5.7*, DAX1 inh-2 4.2 and ssDAF-12 act -0.3.
For CCN(CCn1cccn1)C(=O)CCc1nnc(C2(c3ccc(Cl)cc3)CCC2)o1 the results were DAX1 inh-1 0.8, AHR act 3.3, hgDAF-12 ag 11.9*, hcDAF12 agonist 1.0, DAX1 inh-2 1.1 and ssDAF-12 act 0.2.
For CC1=NN(c2ccccc2)C(=O)C1C(=O)C(=O)Nc1ccc(F)cc1 (stereo not drawn) the results were DAX1 inh-1 4.3*, AHR act -2.7, hgDAF-12 ag 10.7*, hcDAF12 agonist 4.0, DAX1 inh-2 0.0 and ssDAF-12 act -0.8.
`CCOc1cc(C2CC(=O)c3c(ccc4ccccc34)N2)ccc1O` (stereo not drawn) gave DAX1 inh-1 -0.6, AHR act 10.7, hgDAF-12 ag -1.5, hcDAF12 agonist -1.2, DAX1 inh-2 -0.8 and ssDAF-12 act -1.5.
For COC(=O)Cc1nnn2c1CC(OC)c1ccccc1-2 (stereo not drawn) the results were DAX1 inh-1 -0.2, hgDAF-12 ag 3.1, hcDAF12 agonist 3.9 and ssDAF-12 act 0.1.
O=C(COC(=O)c1ccc(O)cc1O)Nc1ccc(Cl)cn1 was read as DAX1 inh-1 -0.9, AHR act 5.0, hgDAF-12 ag 4.2, hcDAF12 agonist -1.3, DAX1 inh-2 0.6 and ssDAF-12 act -1.0.
`CCn1cc(C2=NC(C(C)C)CO2)c2ccccc21` (stereo not drawn) gave DAX1 inh-1 -0.6, AHR act 53.1*, hgDAF-12 ag 3.4, hcDAF12 agonist -1.0, DAX1 inh-2 0.7 and ssDAF-12 act -0.5.
`Cc1cccc(NC(=O)c2ccc3c(c2)OCCO3)c1C` gave DAX1 inh-1 1.7, AHR act -2.5, hgDAF-12 ag 11.9*, hcDAF12 agonist 3.8, DAX1 inh-2 -0.2 and ssDAF-12 act 0.0.
For COc1ccc(C)cc1NC(=O)C(OC(=O)c1cc(C)oc1C)c1ccccc1 (stereo not drawn) the results were DAX1 inh-1 -0.8, AHR act 73.5*, hgDAF-12 ag 1.6, hcDAF12 agonist -0.7, DAX1 inh-2 0.3 and ssDAF-12 act -1.3.
For O=C(Nc1nnc(-c2ccc(Br)cc2)o1)C1=COCCO1 the results were DAX1 inh-1 3.3, AHR act 4.0, hgDAF-12 ag 1.6, hcDAF12 agonist 0.1, DAX1 inh-2 -0.3 and ssDAF-12 act -1.1.
`COc1ccc(Nc2nnc(SCC(=O)NC3CCS(=O)(=O)C3)s2)cc1` (stereo not drawn) gave DAX1 inh-1 3.6*, hgDAF-12 ag 1.9, hcDAF12 agonist 1.9, DAX1 inh-2 0.5 and ssDAF-12 act -0.2.
COC(=O)c1cccc(NC(=O)CSc2nnc(COc3ccc(C#N)cc3)n2-c2ccccc2)c1 was read as DAX1 inh-1 -0.8, AHR act 1.6, hgDAF-12 ag 0.0, hcDAF12 agonist -1.5, DAX1 inh-2 5.1* and ssDAF-12 act -1.2.
Screening CC1CCc2c(sc3ncn(CCO)c(=O)c23)C1 (stereo not drawn) returned DAX1 inh-1 2.3, AHR act 6.7, hgDAF-12 ag 6.8, hcDAF12 agonist 2.1, DAX1 inh-2 0.2 and ssDAF-12 act -0.7.
For Cc1cc(NC(=O)c2ccc(N3CCCC3)c([N+](=O)[O-])c2)no1 the results were DAX1 inh-1 -0.5, AHR act -3.4, hgDAF-12 ag 4.2, hcDAF12 agonist -0.9, DAX1 inh-2 -0.2 and ssDAF-12 act -1.6.
For COCCn1c(-c2ccc(OC)cc2)cnc1SCC(=O)Nc1cccc2ccccc12 the results were DAX1 inh-1 -1.4, AHR act 10.4, hgDAF-12 ag -4.6, hcDAF12 agonist -2.0, DAX1 inh-2 1.0 and ssDAF-12 act -1.2.
For COc1ccc(CNC(=O)C2CCNCC2)cc1 the results were DAX1 inh-1 -0.2, AHR act 0.0, hgDAF-12 ag 0.7, hcDAF12 agonist -0.8, DAX1 inh-2 1.0 and ssDAF-12 act -1.0.
`Cn1c(=O)c2c(ncn2CC(COCc2ccccc2)OCc2ccccc2)n(C)c1=O` (stereo not drawn) gave DAX1 inh-1 0.1, AHR act -2.7, hgDAF-12 ag -1.0, hcDAF12 agonist -0.4, DAX1 inh-2 0.0 and ssDAF-12 act -1.1.
For C/C(=N\NC(=O)CNc1cccc(C(F)(F)F)c1)c1cccc(Br)c1 the results were DAX1 inh-1 -0.2, AHR act 75.2*, hgDAF-12 ag 1.6, hcDAF12 agonist 3.7, DAX1 inh-2 -0.4 and ssDAF-12 act -1.2.
Screening CC(O)CNC(=O)Cc1cc(=O)[nH]c(=O)[nH]1 (stereo not drawn) returned DAX1 inh-1 0.4, AHR act 0.2, hgDAF-12 ag 0.3, hcDAF12 agonist -0.7, DAX1 inh-2 2.7 and ssDAF-12 act -1.3.
CSc1nc2nc3c(cn2n1)C(=O)CC(c1ccccc1)C3 (stereo not drawn) was read as DAX1 inh-1 -0.1, AHR act 0.7, hgDAF-12 ag -2.4, hcDAF12 agonist -1.4, DAX1 inh-2 0.1 and ssDAF-12 act -1.8.
COc1cc(NC(=O)c2ccc3c(c2)OCO3)c2ncccc2c1 was read as DAX1 inh-1 -0.5, AHR act 65.5*, hgDAF-12 ag 3.2, hcDAF12 agonist 1.7, DAX1 inh-2 -0.8 and ssDAF-12 act -0.3.
